LmPK inhibitor – blocks Leishmania mexicana pyruvate kinase activity | Q27686 | purified LmPK, Kinase-Glo ATP luminescence, 1 h | Potency, µM (series often up to 57.5 µM), for inactives: at the highest dose activity change, negative = inhibition, usual class: inhibitors | 0.37% of 290,000 active | AID 1721; further: potency means the concentration at half of the fitted maximal effect; on the % scale 0 is the no-effect control and ±100 the full control effect
Target sequence (Q27686 whole entry, looked up): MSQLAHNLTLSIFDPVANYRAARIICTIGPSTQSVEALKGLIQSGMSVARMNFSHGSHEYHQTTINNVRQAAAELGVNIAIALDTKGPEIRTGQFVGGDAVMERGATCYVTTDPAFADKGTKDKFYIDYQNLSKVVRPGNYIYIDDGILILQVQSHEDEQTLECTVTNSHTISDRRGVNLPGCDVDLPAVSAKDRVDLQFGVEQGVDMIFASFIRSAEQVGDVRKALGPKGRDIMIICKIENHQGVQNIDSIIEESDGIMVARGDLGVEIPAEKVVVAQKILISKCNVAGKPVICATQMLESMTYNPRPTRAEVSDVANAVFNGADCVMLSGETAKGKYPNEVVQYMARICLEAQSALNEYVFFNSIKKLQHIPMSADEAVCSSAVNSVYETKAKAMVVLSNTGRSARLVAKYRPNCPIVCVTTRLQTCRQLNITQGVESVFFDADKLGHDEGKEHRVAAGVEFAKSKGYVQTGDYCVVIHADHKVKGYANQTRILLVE
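Kinase-Glo luminescence read after 1 h RT reaction of 0.1 nM LmPK with 0.5 mM PEP and 0.1 mM ADP. Activity scaled between uninhibited and enzyme-free controls.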
RE007 growth inh – less growth of the S. pombe RE007 Vpr strain; Potency, µM (highest dose often 92.2 µM), without a hit: at the top dose activity change, negative = less growth, most hits filed as inhibitors; 0.21% of 360,000 active; S. pombe RE007 Vpr strain, BacTiter-Glo ATP luminescence, 24 h; active means well fitted falling curve with a large enough effect; inconclusive means small, poorly fitted or top-dose-only effect; inactive means no such curve, though single readings can be large or run the other way; further: potency means the concentration at half of the fitted maximal effect; on the % scale 0 is the no-effect control and ±100 the full control effect; nearly all actives have a fitted effect of over 50% in size
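Fission yeast strain RE007, carrying one chromosomally integrated HIV-1 vpr copy, was seeded at OD 0.01 in PMG+AL medium with 23 nL pinned compound. After 24 h at 30 °C and 99% humidity, viability was read by BacTiter-Glo luminescence.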
Shiga inhibitor – blocks Shiga toxin action in Vero cells | Vero cells, Shiga toxin protein synthesis inhibition reporter | inhibition, % at 38.7 µM | 9.2% of 290,000 active | AID 2315; in the data active means inhibition mostly above about 28%, no sharp cut-off; inactive means mostly below about 43%; further: 0% is about no effect
Cycloheximide cs – counter-screen for Shiga toxin inhibitors: cycloheximide protein synthesis inhibition; cell reporter, cycloheximide protein synthesis inhibition counterscreen; max response, %; 12% of 300,000 active; AID 2314; in the data active means max response mostly above about 13%, no sharp cut-off; inactive means mostly below about 14%; further: read at 38.3 µM for the half of the compounds with a filed dose; 0% is about no effect
Giardia FBPA inh – Giardia lamblia aldolase inhibition; purified Giardia FBPA; AID 2451; Potency, µM (titrated, usually from 59.6 µM), inactives show at the top dose activity, negative = inhibition, hits mostly inhibitors; 0.71% of 290,000 active; further: potency means the concentration at half of the fitted maximal effect; on the % scale 0 is the no-effect control and ±100 the full control effect; nearly all actives have a fitted effect of over 55% in size
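40 nM FBPA preincubated 10 min at RT with compound (up to 57.5 uM final), then substrate plus GAPDH/TPI/NAD/arsenate coupling and diaphorase/resazurin added. Fluorescence read after 20 min at RT, 525/598 nm.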
Tb PYK inh – T. brucei pyruvate kinase inhibition. Q57TT1. 0.12% of 410,000 active. TbPYK enzyme, Kinase-Glo Plus ATP luminescence, 45 min. Potency, µM (titrated, usually from 76.8 µM), for the others: at the highest dose activity, negative = inhibition, actives largely listed as inhibitors; further: potency means the concentration at half of the fitted maximal effect; on the % scale 0 is the no-effect control and ±100 the full control effect; nearly all actives have a fitted effect of over 50% in size
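Readout: single end-point luminescence (Kinase-Glo Plus, 10 min). Reaction conditions were TbPYK/substrate plus 130 uM ADP, 45 min at RT, pH 7.2 TEA buffer. No-enzyme wells served as controls, and data were normalized before concentration-response fitting.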
The depositor's hits bear a star; ? = inconclusive; nt = no result shown; + = active, no number; [ ] = dose if it differs, or a comment. Many of the other results were omitted from the sample, so hits are more common in it than they were. Unless noted, the call rests on the fitted dose curve; in most records, active means well fitted curve in the direction sought with a large enough effect; inconclusive means small, poorly fitted or top-dose-only effect, or another doubt; inactive means no such curve, though single readings can be large; an effect the other way counts as inactive or inconclusive.

SMILES | LmPK inhibitor | RE007 growth inh | Shiga inhibitor | Cycloheximide cs | Giardia FBPA inh | Tb PYK inh
CC1(C)Cc2c(sc(NC(=O)Cc3ccccc3)c2C#N)CO1 | 3% | 4% | 24 | 1 | 12% | -1%
C=C(C(C)=O)C(O)c1ccco1 (stereo unspecified) | nt | nt | nt | nt | -30% | nt
Cc1cc(-n2c(C)cc(C(=O)COc3ccc(Cl)cc3C(N)=O)c2C)no1 | nt | 2% | nt | nt | nt | -4%
CC(C)(C)NC(=O)C(c1ccncc1)N(Cc1ccco1)C(=O)c1ccc(-c2ccccc2)[nH]1 (stereo unspecified) | 5% | -9% | 91* | 39* | -16% | -8%
CCOc1ccc(-c2noc(-c3cccnc3)n2)cc1OC | -8% | -7% | 27 | 15* | 8% | -1%
CCOc1cc(C2C(C(=O)OC)=C(C)NC3=C2C(=O)c2ccccc23)c(Br)cc1O (stereo unspecified) | nt | nt | nt | nt | nt | -10%
Nc1ccccc1N=Cc1ccc(-c2cccc(Cl)c2)o1 | 6% | ? | 76* | 29* | -17% | 12%
O=P(c1ccccc1)(c1ccccc1)c1ccccc1C(Br)Br | nt | -4% | nt | nt | nt | ?
CCOc1ccc(C(=O)NC(C)C2COc3ccccc3O2)cc1 (stereo unspecified) | 9% | 0% | 34 | 11* | 0% | 4%
Cc1ccc(-c2ccc(/C=N/NC(=O)CN3CCCC3)o2)cc1Cl | -2% | 1% | 24 | 32 | 2% | -8%
Cc1ccc(C(=O)C(NC(=O)c2ccco2)Nc2sc3c(c2C(N)=O)CCCC3)cc1 (stereo unspecified) | -3% | nt | + | 13* | -28% | nt
CC(C)(C)c1ccc(N2C[C@@H](COc3ccc(C(=O)O)cc3)CC2=O)cc1 | nt | nt | 25 | 11 | 6% | nt
COc1ccc(N/C(C)=C/C(=O)c2ccccc2)cc1 | -6% | -11% | 164* | 64* | -5% | -9%
CCCCN(CCCC)CCNC(=O)c1cc(=O)[nH]c2ccc(S(=O)(=O)N3CCCCCC3)cc12 | nt | nt | nt | nt | nt | 4%
Cc1cccc(NC(=O)C2(c3ccccc3)CC2(Cl)Cl)c1 (stereo unspecified) | 5% | 9% | 13 | 3 | -7% | -6%
CSc1ncccc1C(=O)OCc1ccccc1F | -11% | -12% | 67* | 22* | 8% | -4%
Cc1ccc(CONC(=O)c2ccc(OC(F)F)cc2)cc1 | -2% | -21% | 69* | 24* | 4% | 0%
CN(C(=O)c1cc(-n2cnnc2)ccc1Cl)c1ccccc1 | 2% | 6% | 43* | 17* | 2% | -10%
Cc1ccc2c(=O)cc(C(=O)NCc3ccccc3)oc2c1 | nt | nt | nt | nt | nt | -4%
O=C(Cc1cccs1)N=Nc1c(O)[nH]c2ccccc12 | 0% | 16% | 85* | 56* | -10% | 0%
O=C(Nc1ccc2c(c1)OCO2)C1CCN(C(=O)c2ccc([N+](=O)[O-])cc2)CC1 | 1% | 5% | 8 | 8 | 0% | 2%
O=c1[nH][nH]c(=O)c(Cl)c1Cl | nt | 41% | nt | nt | nt | -10%
CC(C)c1c(O)ccc2c1CCC1[C@@](C)(C=O)CCC[C@@]21C (stereo partly specified) | nt | nt | nt | nt | -16% | nt
O=C(CSc1nc2ccccc2nc1N1CCCC1)Nc1ccc(Cl)cc1 | -5% | 4% | 11 | -2 | 3% | -7%
CCOc1ccc2c(c1)c(=O)c(C(=O)c1ccc(CC)cc1)cn2CC(=O)Nc1cccc(Cl)c1 | nt | nt | nt | nt | nt | -8%
SMILES | LmPK inhibitor | RE007 growth inh | Shiga inhibitor | Cycloheximide cs | Giardia FBPA inh | Tb PYK inh
CN(C(=O)COC(=O)c1cccnc1Nc1ccccc1F)C1CCS(=O)(=O)C1 (stereo unspecified) | ? | 3% | 65* | 28* | 0% | -2%
O=C(O)c1ccc(N2C(=O)c3cccnc3C2=O)cc1 | 1% | ? | 30 | 19* | ? | 6%
N/C(=N\OC(=O)c1cccc2ccccc12)c1cccnc1 | -4% | -1% | 94* | 42* | -10% | -6%
CCC(C)(C)NC(=O)C(c1ccccc1Cl)N(C(=O)CCC(=O)Nc1cc(C)on1)c1ccc(NC(C)=O)cc1 (stereo unspecified) | 7% | 5% | -1 | 4 | -2% | 26%
Cc1ccc(-c2nc3ccccn3c2C=O)cc1 | ? | ? | 66* | 32* | 0% | -7%
O=C(CN1C(=O)c2cccc3cccc1c23)Nc1cccc(F)c1 | nt | nt | nt | nt | nt | 1%
O=C(c1cc(=O)c2ccccc2o1)N(Cc1ccccc1)C1CCS(=O)(=O)C1 (stereo unspecified) | 4% | -13% | 34 | 14 | -13% | 9%
Cc1cc(C(=O)N2CCc3ccccc3C2)no1 | -2% | 14% | 13 | 19* | nt | -6%
CCN(CC)c1ccc(S(=O)(=O)N2CCCCC2)cc1NC(=O)CSCc1c(C)noc1C | nt | -1% | nt | nt | nt | 13%
Cc1cc(C)n2nc(-c3ccc(Br)cc3)cc2n1 | 5% | -3% | nt | 26* | -13% | 0%
Cc1ccc(NC(=O)c2ccc3c(c2)OCO3)cc1S(=O)(=O)N1CCOCC1 | nt | -1% | nt | nt | nt | 0%
O=C(NCc1ccc(F)cc1)c1cnc(Cl)c(Cl)c1 | -5% | -17% | 6 | 2 | 11% | 1%
CN1N=C(c2ccc(F)c(F)c2)CSC1=NCc1ccccc1 | 2% | -6% | 29 | 12 | -5% | -5%
O=C(NCC(c1ccco1)N1CCN(c2ccccc2F)CC1)OCc1ccccc1 (stereo unspecified) | 6% | 0% | 28 | 21* | 1% | 8%
O=C(NC(=S)Nc1cccc(Cl)c1N1CCCCC1)c1ccc2c(c1)OCCO2 | 0% | 24% | 10 | 20* | -5% | -3%
CCCCOc1ccc(-c2ncc(C(=O)O)c(C)n2)cc1 | -4% | -2% | 99* | 28* | 8% | -9%
Cc1cccc2cc(C#N)c(NCCNC(=O)COc3ccccc3)nc12 | 6% | 4% | -2 | -2 | 16µM* | -7%
COc1ccc(-n2c(SCC(=O)Nc3cccc(C)c3C)nc3c([nH]c4ccccc43)c2=O)cc1 | nt | nt | nt | nt | nt | 1%
Cc1ccc(C(=O)N/N=C(\CC(C)C)c2ccccc2)cc1 | -1% | 3% | 71* | 44* | 1% | 0%
CCOC(=O)c1ccc2[nH]c3c(c2c1)CCCC3C(=O)OCC (stereo unspecified) | 0% | -9% | 20 | 4 | 1% | -10%
Cc1cccc2c1-c1sc(C(=O)N3CCc4ccccc4C3)cc1CO2 | -1% | -4% | 12 | -3 | -8% | -1%

Compound activity from PubChem.
